Reference: PubChem BioAssay AID1851 (National Center for Advancing Translational Sciences (NCATS), 2009)
Hit rate of the full screen: of about 16,000 compounds, about 4,000 (25%) were called active. Not shown: some 26% with an inconclusive outcome. Calls come from the whole dose curve; as a rule, active = well fitted curve in the direction sought with a large enough effect; inconclusive = small, poorly fitted or top-dose-only effect, or effect the other way; inactive = no such curve, though single readings can be large or run the other way. A selection follows.

Target: Cytochrome P450 2C9 (Homo sapiens) (UniProt P11712)
Sequence (P11712 whole entry, looked up): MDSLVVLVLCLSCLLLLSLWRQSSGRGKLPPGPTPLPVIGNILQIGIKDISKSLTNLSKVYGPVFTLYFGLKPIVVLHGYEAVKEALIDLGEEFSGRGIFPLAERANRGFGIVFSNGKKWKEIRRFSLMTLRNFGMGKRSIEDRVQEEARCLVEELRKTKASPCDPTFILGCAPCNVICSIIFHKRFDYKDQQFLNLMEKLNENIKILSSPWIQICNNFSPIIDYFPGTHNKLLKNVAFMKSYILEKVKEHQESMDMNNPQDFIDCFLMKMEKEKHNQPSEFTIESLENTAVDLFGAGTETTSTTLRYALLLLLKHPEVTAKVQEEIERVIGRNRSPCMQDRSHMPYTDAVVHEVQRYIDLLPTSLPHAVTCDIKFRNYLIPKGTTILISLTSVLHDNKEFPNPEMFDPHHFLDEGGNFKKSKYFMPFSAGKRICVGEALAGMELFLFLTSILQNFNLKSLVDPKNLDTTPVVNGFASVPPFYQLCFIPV
Assay: Cytochrome panel assay with activity outcomes
Conditions: recombinant CYP, pro-luciferin dealkylation, luminescence, p450-cyp2c9; series mostly up to 57.1 µM; activity, negative = inhibition: at the top concentration
% is set by controls: 0 for no effect and ±100 for the full control effect.

activity, negative = inhibition, inactive:
Cc1cnn(-c2cc(N/N=C/c3ccccc3)ncn2)c1 -16%
CC(=O)N1CC2(CC2)CC1c1ccccc1 (centres undefined) 8.15%
NC(=O)/C(=N\OC(=O)c1ccco1)c1nc(-c2ccc(Br)cc2)cs1 58.2%
COc1nc(/C(N)=N/O)nc(N2CCCCC2)n1 -22.5%
COc1ccc(NC(=O)N2CCCC3(CCN(C(=O)c4cnccn4)CC3)C2)cc1 1.74%
Cc1noc(C)c1-c1nccc(N(C)C)n1 -8.59% [at 2.29 µM]
CC(=O)N1CCC2(CCN(Cc3ccncc3)CC2)CC1 -25%
CC(C)Cn1c(C(C)C)nc([N+](=O)[O-])c1S(=O)(=O)c1ccc(F)cc1 -16.4%
COc1ccc(NC(=O)c2cc3n(n2)C(C(F)(F)F)CC(c2ccc4c(c2)OCO4)N3)cc1OC (centres undefined) -12.5%
c1cncc(-c2cncnc2NC2CCNCC2)c1 17.3% [at 2.29 µM]
Cn1cccc1C(=O)N1CCC2(CC1)CN(C(=O)Nc1ccccc1)C2 8.52%
Cc1ccc(C(=O)Nc2cc3c(oc2=O)CCCC3=O)cc1 -13.2%
CCOc1ccc(/C(O)=C2\C(=O)C(=O)N(CCOCCO)C2c2ccccc2OC)cc1 (centres undefined) -28.2%
c1ccc2c(-n3ccnc3)nc(-c3ccoc3)nc2c1 -6.66% [at 2.29 µM]
O=C1C(Cc2ccccc2)NC(=S)N1c1ccccc1 (centres undefined) -101%
Cc1ccccc1-c1nc(NC2CCNCC2)c2ccccc2n1 10.8% [at 2.29 µM]
COc1cc2nc(N(C)CCCNC(=O)[C@@H]3CCCO3)nc(N)c2cc1OC -16.9% [at 25.6 µM]
CC(=O)[C@H](C(=N)C#N)C(=O)Nc1ccccc1 10.8% [at 11.4 µM]
CN(C)c1ccc(N=Nc2cccc3ccoc23)cc1 18.2% [at 11.4 µM]
CN(C)Cc1ccc(O)c(CN(C)C)n1 7.12% [at 11.4 µM]
CC(=O)OC[C@@H]1O[C@@H](O/N=C2/C[C@@H](O)[C@@H](O)[C@@H]3[C@@H]4C(=O)N(c5cccc(Oc6ccccc6)c5)C(=O)[C@H]4CC[C@H]23)[C@H](OC(C)=O)[C@H](OC(C)=O)[C@@H]1OC(C)=O 1.66% [at 11.4 µM]
O=C(CSc1ncnc2nc[nH]c12)c1ccccc1 -26.2% [at 11.4 µM]
Fc1ccc(Nc2ccnc(-c3ccccc3C(F)(F)F)n2)cc1 -26.8% [at 2.29 µM]
COc1ccc2[nH]cc(CCNc3ccnc(-c4ccc(C(=O)N(C)C)cc4)n3)c2c1 -14% [at 2.29 µM]
CN(C)c1ncc2nc(-c3ccc(Cl)cc3)c(=O)n(C[C@H]3CCCO3)c2n1 14.6%
CC(C)C(=O)N[C@@H]1CCCN1C(=O)/C=C\c1ccccc1 -11.6% [at 11.4 µM]
O=C1Nc2ccccc2C1=Nc1ccc(S(=O)(=O)Nc2nccs2)cc1 8.43% [at 11.4 µM]

AC50, active:
Cc1c(NC(=O)C(Sc2ccccc2)c2ccccc2)cccc1[N+](=O)[O-] (centres undefined) 251 nM
CCOC(=O)c1cc(-c2ccc(Cl)cc2)nc2c1c(C)nn2CCC#N 10000 nM
OC(Cc1nc2ccccc2[nH]1)c1ccccc1Cl (centres undefined) 14100 nM
CC1CCN(c2cc(N3CCC(C)CC3)c([N+](=O)[O-])cc2/C=C(\C#N)c2nn(-c3ccccc3)c(N)c2C#N)CC1 224 nM
N#C/C(=C\c1cc([N+](=O)[O-])c(N2CCCCC2)cc1N1CCCCC1)c1nn(-c2ccccc2)c(N)c1C#N 316 nM
COc1cccc(-c2cncnc2NCc2cccs2)c1 398 nM
CSCC[C@H](NC(=O)c1nn(C)c(=O)c2ccccc12)c1nc2ccccc2[nH]1 2000 nM
CCC(=O)Nc1ccccc1C(=O)OCC(=O)c1ccccc1 631 nM
O=C(OCc1ccc(Cl)cc1)c1ccccc1C(=O)c1ccccc1 4470 nM
CS(=O)(=O)Nc1cccc(-c2cncnc2NCc2ccccc2)c1 398 nM
CCOc1c2ccc(C(=O)NCc3ccc4c(c3)OCO4)cc2nn1CC 14100 nM
COc1cccc(-c2cncnc2NCCc2cnc[nH]2)c1 251 nM
CCC(=O)Nc1ccccc1C(=O)OCC(=O)c1cccc2ccccc12 2240 nM
c1csc(CNc2ncncc2-c2ccc3c(c2)OCO3)c1 316 nM
CS(=O)(=O)Nc1cccc(-c2cncnc2NCc2cccs2)c1 126 nM
CSCC[C@H](NC(=O)CC(C)(C)C)c1nc2ccccc2[nH]1 14100 nM
CCn1nc2cc(C(=O)NCC34CC5CC(CC(C5)C3)C4)ccc2c1OC 14100 nM
